About 83,000 compounds went through this panel and 20% of them were active in at least one assay; those are over-represented in the sample as a whole.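 Treatment: one concentration, 48 hours, 96-well format. Scoring: percent growth, with anything below 10 considered active.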 A number with no mark means an inactive call. The source made the active and inactive calls.
How the values were obtained:
Assay in all cases: NCI-60 one-dose screen, 48 h (100 = growth as untreated, 0 = no growth, -100 = all killed)
Settings in all cases: 10 µM unless noted
SR leukemia = tested on: SR leukemia
RPMI-8226 leukemia = tested on: RPMI-8226 leukemia
OVCAR-8 ovarian = tested on: OVCAR-8 ovarian
OVCAR-4 ovarian = tested on: OVCAR-4 ovarian
SK-OV-3 ovarian = tested on: SK-OV-3 ovarian
IGROV1 ovarian = tested on: IGROV1 ovarian
OVCAR-3 ovarian = tested on: OVCAR-3 ovarian
HS 578T breast = tested on: HS 578T breast
NCI/ADR-RES ovarian = tested on: NCI/ADR-RES ovarian
T-47D breast = tested on: T-47D breast
BT-549 breast = tested on: BT-549 breast
MDA-MB-435 melanoma = tested on: MDA-MB-435 melanoma
SW-620 colon = tested on: SW-620 colon
MCF7 breast = tested on: MCF7 breast
HCT-116 colon = tested on: HCT-116 colon
HCC-2998 colon = tested on: HCC-2998 colon
KM12 colon = tested on: KM12 colon
OVCAR-5 ovarian = tested on: OVCAR-5 ovarian

| Structure (SMILES) | growth (SR leukemia) [%] | growth (RPMI-8226 leukemia) | growth (OVCAR-8 ovarian) | growth (OVCAR-4 ovarian) [%] | growth (SK-OV-3 ovarian) | growth (IGROV1 ovarian) | growth (OVCAR-3 ovarian) [%] | growth (HS 578T breast) | growth (NCI/ADR-RES ovarian) | growth (T-47D breast) | growth (BT-549 breast) | growth (MDA-MB-435 melanoma) | growth (SW-620 colon) | growth (MCF7 breast) | growth (HCT-116 colon) | growth (HCC-2998 colon) [%] | growth (KM12 colon) | growth (OVCAR-5 ovarian) [%] |
| --- | --- | --- | --- | --- | --- | --- | --- | --- | --- | --- | --- | --- | --- | --- | --- | --- | --- | --- |
| O=C(/C=C/c1cccc(O)c1)c1ccc(O)cc1 | 13 | 18.7% | 83.7% | 96.2 | 112% | 80.2% | 14.3 | 101% | 71.4% | 62.6% | 86.5% | 65.5% | 49.2% | 37.3% | 33.8% | 110 | 33.4% | – |
| O=c1oc2ccc(-c3ccc(F)cc3F)cc2c(=O)n1-c1cccc(C(F)(F)F)c1 | 18.4 | -12.9% (active) | 12.4% | – | 0.403% (active) | 8.17% (active) | 10.9 | -4.83% (active) | 4% (active) | 6.01% (active) | 3.66% (active) | 6.94% (active) | 14.2% | 2.43% (active) | 4.36% (active) | 16.4 | 6.11% (active) | 10.4 |
| Nc1n[nH]c2cccc(C#Cc3cccc(NC(=O)c4cccc(OC(F)(F)F)c4)c3)c12 | 47 | 57.2% | 60.3% | – | 105% | – | – | 1.43% (active) | 57.1% | 33.6% | 85% | 41% | 57.1% | 58.8% | – | 38 | 58% | 50.7 |
| CCN1C(=O)N(CC)C2SC(N/N=C/c3ccccc3)=NC21 (centres undefined) | 18.6 | 21.2% | 8.59% (active) | – | 38.3% | 28% | – | 15.8% | 3.93% (active) | 64.8% | -19.9% (active) | -10.2% (active) | 22.5% | 18.6% | 14.2% | 12.7 | 13.3% | 51.6 |
| O=C(O)CNS(=O)(=O)c1ccc(Oc2ccc(S(=O)(=O)NCC(=O)O)cc2)cc1 | 96.7 | 100% | 97.9% | 111 | – | – | 104 | 95.2% | 102% | 95.5% | 115% | 106% | 102% | 93.2% | 103% | 105 | 98.4% | 101 |
| Nc1nc(-c2cccc([N+](=O)[O-])c2)c(N=Nc2ccccc2[N+](=O)[O-])s1 | 48.5 | 36.4% | 8.47% (active) | – | -46.6% (active) | 1.09% (active) | – | 6.64% (active) | 16.8% | 42.3% | 34.4% | 67.7% | 6.99% (active) | 82.2% | -13.8% (active) | 84.9 | – | 43.5 |
| C=C(C)[C@@H]1CC[C@]2(C(=O)NCCCN(CCC#N)CCC#N)CC[C@]3(C)[C@H](CC[C@@H]4[C@@]5(C)CCC(=O)C(C)(C)[C@@H]5CC[C@]43C)[C@@H]12 | 95.7 | 103% | 105% | – | 104% | 112% | 118 | 105% | 102% | 91.2% | 118% | 101% | 100% | 84.9% | 97.1% | 104 | 95.9% | 103 |
| COc1ccc(S(=O)(=O)NCCCNc2nccc(-n3cnc4ccccc43)n2)cc1 | 77.6 | 78.6% | 93.7% | – | 96.2% | 91.4% | 105 | 84.8% | 105% | 66.3% | 92.9% | 98.7% | 104% | 85.1% | 89.9% | 111 | – | 99.6 |
| COc1ccc(/C=N/Nc2nc(Nc3ccccc3)nc(Nc3ccc(S(N)(=O)=O)cc3)n2)cc1 | 48.5 | 47.7% | 67.6% | – | 105% | 58.7% | – | 58.3% | 96.3% | 63.1% | 85.7% | 76.6% | 72.4% | 41% | 50.2% | 87 | 74.4% | 85.6 |

— PubChem BioAssay (NCI)
